Screens from PubChem BioAssay.
Shown are actives, neighbours in structure and some others; about 4% of the full set was active somewhere.
TROY signal inh = inhibitors of TROY-driven NF-kB signaling, primary screen, Q293 LMP1-TROYcd cells, NF-kB luciferase, uHTS; Q293 LMP1-TROYcd NF-kB luciferase reporter, 4 h; inhibition, % at 10 µM; hit rate 0.98% among 360,000; AID 1347056, 2019;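 active = compounds whose plate-normalised and pattern-corrected inhibition of the luciferase reporter signal at the single screening dose is 50% or more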
HIF-2a block = HIF-2a reporter inhibitors, primary screen, luminescence, 786-0 RCC cells; hit rate 0.72% among 360,000; inhibition, % at 18.8 µM; 786-0 RCC cells HIF-2a reporter, luciferase luminescence, overnight; AID 624352, 2012;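 active = inhibition of the luminescence signal of 40% or more relative to plate controls, in a single-dose primary screen at 18.75 µM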
CF NFkB inh = inhibitors of PAF-induced NF-kB signaling, primary screen, cell-based, GFP fluorescence, uHTS; KKLEB NF-kB-GFP reporter, GFP fluorescence overnight; inhibition, % at 5 µM; hit rate 0.86% among 360,000; AID 588850, 2011;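 active = at least 50% inhibition at 5 µM, scaled per plate between neutral and stimulator controls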;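 note: PAF is a Pseudomonas aeruginosa culture filtrate used as stimulus; plate controls were PAF-stimulated DMSO wells for no effect and unstimulated DMSO wells for full effect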
KKLEB tox = cytotoxicity in KKLEB CF airway cells, primary screen, cytotoxicity control for CF NF-kB inhibitor project, cell-based, uHTS, fluorescence assay plates; hit rate 0.36% among 360,000; KKLEB CF airway cells viability, ATPlite luminescence, overnight; hits give low values; cells stimulated with P. aeruginosa culture filtrate; activity change (cytotoxicity), % at 5 µM;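 active = corrected activity change at or below -50% at 5 µM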
Peg3 prom inh = Peg3 promoter-driven luciferase inhibitors, primary screen, cell-based, HeLa, luciferase luminescence; HeLa PEG-Prom luciferase reporter, overnight; inhibition, % at 20 µM; hit rate 1.7% among 360,000; AID 588405, 2011;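 active = inhibition of at least 50% at 20 µM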
TWEAK-Fn14 inh = inhibitors of TWEAK-Fn14 signaling, primary screen, luciferase reporter cells, uHTS. TWEAK-stimulated Fn14 reporter cells, luciferase luminescence, 8 h. inhibition, % at 10 µM. hit rate 2% among 360,000. AID 1159606, 2016; in the data active = inhibition above about 50%
* hit, by the source's call; . = no result given; ! = not active in a repeat.

SMILES	TROY signal inh	HIF-2a block	CF NFkB inh	KKLEB tox	Peg3 prom inh	TWEAK-Fn14 inh
COC(=O)c1ccccc1NC(=O)[C@@H]1CCC(=O)N1C1OC(=O)c2c1ccc(OC)c2OC (some centres not stated)	-2	7	9	-1	1	7
Cc1ccc(NC(=O)CSc2nccn(-c3ccc4c(c3)OCCO4)c2=O)cc1	35	-25	9	-24	-14	25
Cc1cccc(NC(=O)C(C)Sc2nc3nc(C)cc(C)n3n2)c1 (configuration not stated)	18	-2	1	-15	-2	-2
O=C1/C(=C/c2ccccc2)CN(C(=O)CCN2CCOCC2)C/C1=C\c1ccccc1	22	85*	90*	9	96*	100*
CC(NC(=O)c1ccc(N(C)C)cc1)C(c1cccs1)N1CCN(C)CC1 (configuration not stated)	62*	-102	-25	-3	-124	44
Brc1ccc(-c2nc(-c3ccccn3)no2)o1	56*	14	-14	-1	15	91*
CCCCn1c(N)c(N(C(=O)CSc2nnc(C)n2-c2ccccc2)C2CCCC2)c(=O)[nH]c1=O	-2	8	-12	-2	3	8
O=C(COC(=O)/C=C/C(=O)OCC(=O)NC12CC3CC(CC(C3)C1)C2)NC12CC3CC(CC(C3)C1)C2	6	29	41	-16	103*	-10
NC(c1csc(Nc2ccc(C(=O)c3ccccc3)cc2)n1)C1CCCCC1 (configuration not stated)	21	3	36	-10	97*	7
COc1cc(C(=O)NC(=S)Nc2csc(-c3ccc(F)cc3)n2)cc(OC)c1OC	56*	5	10	-3	-15	10
Fc1ccc(CNc2ncccn2)cc1	-2	6	-12	8	0	15
CCCc1cc(=O)[nH]c(SCC(=O)Nc2ccc(N3CCCCC3)cc2)n1	-14	2	-16	5	9	-2
COc1ccc(NC(=O)/C(C#N)=C\c2ccc(Br)o2)cc1	-67	-146	1	-5	-114	-5
COc1ccc(C(=O)CN2C(=O)NC3(CCCCCC3)C2=O)cc1	-42	-88	-32	16	-89	10
Cc1ccc(C(=O)C=CC=Cc2ccccc2)cc1	39	-195	-18	2	-211	41
COc1ccc(-n2nc(C(=O)NCC(=O)NCCCN3CCOCC3)c3ccccc3c2=O)cc1OC	-7	4	13	-76*	0	-3
CCCC(=O)Nc1ccc(C(=O)n2nnc3ccccc32)cc1	-3	8	0	-3	4	7
CC12CCC(O)CC1=CCC1C2CCC2(C)C3=NN=CC3CC12 (configuration not stated)	47	7	38	-11	51*	19
COc1ccc(S(=O)(=O)N2CCN(c3nn(C)c(=O)n(C)c3=O)CC2)cc1	6	12	3	4	20	9
O=C(CCN1C(=O)/C(=C/c2ccccc2F)SC1=S)Nc1ccccn1	-28	12	22	-19	-9	10
OC1(c2cccc(C(F)(F)F)c2)CCN(c2ncnc3c2[nH]c2ccccc23)CC1	53*	16	-11	-11	36	58*
COc1cc([C@@H]2[C@H]3CN(C)CC=C3C(C#N)=C(N)C2(C#N)C#N)cc2c1OCO2	60*!	11	-12	0	0	63*!
CC(NC(=O)COC(=O)/C(=C/c1cccs1)c1cccs1)c1ccccc1 (configuration not stated)	39	22	17	8	35	50*
COC(=O)c1ccc(-c2nc3ccccc3[nH]2)cc1	-4	-111	-12	2	-118	56*
Cc1ccc(N(C)S(=O)(=O)c2c(C)noc2/C=C/N(C)C)cc1	22	10	11	2	24	9
SMILES	TROY signal inh	HIF-2a block	CF NFkB inh	KKLEB tox	Peg3 prom inh	TWEAK-Fn14 inh
CC(C)(C)c1ccc(C(=O)Nc2cccc3c(=O)[nH][nH]c(=O)c23)cc1	53*	11	15	-6	-113	80*
COc1ccc(C)cc1NC(=O)c1ccc(S(=O)(=O)N2CCCCC2)cc1	1	13	4	4	5	23
COCCNC(=O)C1(C)CCN(Cc2ccc3ccccc3c2Br)C1 (configuration not stated)	2	-5	1	-16	-2	19
COc1ccccc1C(=O)Nc1ccccc1N1CCOCC1	-20	-10	0	-5	4	-4
c1ccc(CNc2nc(NCc3cccs3)nc3ccsc23)cc1	61*	-8	0	-20	11	8
Cc1ccccc1/C=C1\SC(=S)N(/N=C/c2cc([N+](=O)[O-])ccc2O)C1=O	78*	1	-4	2	12	17
CCOC(=O)c1nn(-c2ccc3c(c2)CCN3C(C)=O)cc1O	20	-26	-3	-2	-8	65*
COc1ccc(N=Cc2sc3ccccc3c2Cl)cc1	67*	-110	-1	-8	-61	71*
COc1ccc(C(C)(O)c2nc(-c3cccc(C(F)(F)F)c3)cs2)cc1 (configuration not stated)	6	-6	-6	2	23	11
COc1ccc(-c2csc3ncnc(N4CCN(c5cccc(OC)c5)CC4)c23)cc1	16	10	44	4	38	54*
Cc1cc(C(=O)C(C)OC(=O)c2ccc(NC(=O)CC#N)cc2)c(C)n1-c1ccccc1 (configuration not stated)	45	6	-13	14	-17	64*
COc1ccc(C(=O)COC(=O)c2cc(=O)c3ccccc3o2)cc1	3	12	-22	0	13	-1
Cc1csc(NC(=O)CSc2nc3[nH]c(=O)cc(O)c3s2)n1	2	30	71*	-19	99*	19
O=C(NCc1cccs1)c1ccc2sc([C@@H]3O[C@H](CO)[C@H](O)[C@H](O)[C@H]3O)nc2c1	-10	-11	6	-6	-1	-2
CN(C)c1ccc(/C=N/N=C2/NC(=O)/C(=C/c3ccc([N+](=O)[O-])cc3)S2)cc1	33	0	20	-23	-140	60*
COC(=O)c1cc(S(=O)(=O)N2CCN(c3ccccc3F)CC2)c[nH]1	2	10	8	-12	-1	17
CCc1cc2c(COC(=O)c3cccc(S(C)(=O)=O)c3)cc(=O)oc2cc1O	33	0	12	-5	28	56*
CCOc1cc(C)nc(N2CCC(C(=O)NCC3CCCO3)CC2)n1 (configuration not stated)	-2	5	-5	-8	6	-22
Oc1ccc(C=Nc2cccc3ccccc23)c(O)c1	53*	-11	3	18	-18	53*
O=C(Nc1nc2ccccc2[nH]1)c1ccc(Cl)cc1	28	-54	-18	-30	-77	69*
